Experiment [1] can be described thus: A CellTox Green Cytotoxicity Assay to monitor cytotoxicity in HepG2 cells - 8 hour (AID 1224890). Further: nearly all actives have a fitted effect of over 45% in size. Put shortly:
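HepG2 cells were seeded together with the CellTox Green dye at 600 cells/well, left 5 h at 37 C/5% CO2, then given compounds in DMSO. Fluorescence from dye bound to dead-cell DNA was read repeatedly over 40 h of treatment at 37 C.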

A short description of experiment [2]: qHTS assay to identify small molecule antagonists of the estrogen receptor alpha (ER-alpha) signaling pathway using the BG1 cell line in the presence of 0.1 nM 17-beta-estradiol - cell viability counter screen (AID 1259241). Further: nearly all actives have a fitted effect of over 40% in size. Put shortly:
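Following 5 days in phenol red-free medium with charcoal-stripped serum, VM7Luc4E2 cells received test compounds alongside 0.1 nM 17beta-estradiol (final) at 37C for 22 hr. Live cells were then quantified via protease-substrate fluorescence.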

Experiment [3] can be described thus: qHTS assay to identify small molecule antagonists of the androgen receptor (AR) signaling pathway using the MDA cell line in the presence of 0.5 nM R1881 - cell viability counter screen (AID 1259242). Further: nearly all actives have a fitted effect of over 45% in size. An outline of the steps: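 MDA-kb2 cells (human breast carcinoma, stably carrying MMTV-luciferase reporter) were exposed to compounds with 0.5 nM R1881 (final) for 16 hr at 37C, 0% CO2; viability then read as live-cell protease fluorescence (CellTiter-Fluor, 30 min) in the same wells.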

The target of experiment [4] is Androgen receptor (Homo sapiens) (UniProt P10275). Briefly: qHTS assay to identify small molecule antagonists of the androgen receptor (AR) signaling pathway using the MDA cell line in the presence of 0.5 nM R1881 (AID 1259243). Further: nearly all actives have a fitted effect of over 50% in size. Further: potency means the concentration at half of the fitted maximal effect. An outline of the steps: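 MDA-kb2 human breast carcinoma cells carrying an MMTV-luciferase reporter (AR- and GR-responsive) were plated, rested 5 hr at 37C, dosed with compounds, then stimulated with 0.5 nM R1881 (final) for 16 hr; luminescence was read after ONE-Glo.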
Sequence of Androgen receptor (Homo sapiens) (P10275 whole entry, looked up): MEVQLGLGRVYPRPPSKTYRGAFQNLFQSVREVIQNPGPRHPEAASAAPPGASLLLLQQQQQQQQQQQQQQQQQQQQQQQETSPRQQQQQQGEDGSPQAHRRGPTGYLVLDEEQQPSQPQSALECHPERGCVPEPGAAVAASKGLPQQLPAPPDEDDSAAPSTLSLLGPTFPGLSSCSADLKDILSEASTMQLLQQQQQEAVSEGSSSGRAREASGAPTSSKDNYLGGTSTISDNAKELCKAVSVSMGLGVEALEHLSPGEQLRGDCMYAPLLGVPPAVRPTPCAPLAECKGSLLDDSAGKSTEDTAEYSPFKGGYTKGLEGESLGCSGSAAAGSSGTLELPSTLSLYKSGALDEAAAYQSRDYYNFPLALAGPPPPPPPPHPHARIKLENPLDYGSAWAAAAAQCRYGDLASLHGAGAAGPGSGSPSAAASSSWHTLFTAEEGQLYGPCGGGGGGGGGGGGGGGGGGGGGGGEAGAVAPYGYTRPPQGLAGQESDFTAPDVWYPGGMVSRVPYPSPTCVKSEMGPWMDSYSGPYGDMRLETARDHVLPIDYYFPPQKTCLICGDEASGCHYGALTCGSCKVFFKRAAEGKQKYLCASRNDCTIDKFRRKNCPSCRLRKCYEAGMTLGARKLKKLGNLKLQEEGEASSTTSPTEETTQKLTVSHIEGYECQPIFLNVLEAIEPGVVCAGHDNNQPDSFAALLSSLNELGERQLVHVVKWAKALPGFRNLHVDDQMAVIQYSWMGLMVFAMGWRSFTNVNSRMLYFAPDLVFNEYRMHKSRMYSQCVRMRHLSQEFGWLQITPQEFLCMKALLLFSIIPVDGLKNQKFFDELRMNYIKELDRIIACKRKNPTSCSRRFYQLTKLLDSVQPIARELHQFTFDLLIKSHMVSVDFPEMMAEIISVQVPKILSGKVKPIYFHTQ

The target of experiment [5] is Estrogen receptor (Homo sapiens) (UniProt P03372). The experiment is described as follows: qHTS assay to identify small molecule antagonists of the estrogen receptor alpha (ER-alpha) signaling pathway using the BG1 cell line in the presence of 0.1 nM 17-beta-estradiol (AID 1259244). Further: nearly all actives have a fitted effect of over 50% in size. Put shortly:
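VM7Luc4E2 cells (endogenous full-length ER-alpha, stable 4xERE-luciferase) were grown 5 days in phenol red-free medium with charcoal-stripped FBS, then exposed 22 h at 37C to compounds plus 0.1 nM (final) 17beta-estradiol; ONE-Glo luminescence read-out.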

The nature of experiment [6]: qHTS assay to identify small molecule phospholipidosis (PLD) inducers (AID 1259344; active means well fitted curve in the direction sought with a large enough effect; an effect the other way counts as inactive or inconclusive). Put shortly:
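HepG2 cells on collagen I, attached 4 h at 37 C, were co-treated with compound and LipidTOX Red dye for 24 h at 37 C, then fixed with paraformaldehyde plus Hoechst 33342 and imaged by high-content microscopy for phospholipid accumulation.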
On the technique in general: qHTS replaces the single test concentration by a dilution series.

A short description of experiment [7]: qHTS assay to identify small molecule HDAC inhibitors (AID 1259364). Further: nearly all actives have a fitted effect of over 45% in size. Further: potency means the concentration at half of the fitted maximal effect. Put shortly: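 Wild-type HCT-116 cells were plated overnight, exposed to compounds for 2 h at 37 °C, then given HDAC-Glo class I/II luminogenic reagent for 30 min at room temperature before luminescence was read.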
The nature of experiment [8]: qHTS assay to identify small molecule HDAC inhibitors - cell viability counter screen (AID 1259365). Further: series mostly up to about 92 µM; nearly all actives have a fitted effect of over 50% in size. An outline of the steps: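 HCT-116 wild-type, overnight attachment; 2hr drug exposure, 37C; CellTiter-Glo luminescent ATP readout after 30min RT.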
Experiment [9] can be described thus: qHTS assay to identify small molecule agonists of the sonic hedgehog signaling (Shh) pathway - cell viability counter screen (AID 1259366). Further: nearly all actives have a fitted effect of over 50% in size. Further: potency means the concentration at half of the fitted maximal effect. Put shortly:
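Compounds in DMSO were pin-transferred onto 3T3 Gli1-Luc cells that had settled 4hr; plates then stood 24hr at 37C and 5% CO2. One hour before the end, CellTiter-Fluor was added and fluorescence recorded.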

Experiment [10] in a line: qHTS assay to identify small molecule antagonists of the sonic hedgehog signaling (Shh) pathway - cell viability counter screen (AID 1259367). Further: nearly all actives have a fitted effect of over 55% in size. Put shortly:
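NIH/3T3-derived Gli1-Luc reporter cells (2,000 per well) rested 4 hr at 37 C, then received DMSO compounds plus conditioned medium. After 23 hr of treatment, CellTiter-Fluor was added for 1 hr at 37C and fluorescence read.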

“And” between values parts separate entries of the source, which are not always exact repeats. Equal entries are not always repeated. Records with an inconclusive call do not appear. Some compounds were tested as several samples or in several runs, with calls that do not always agree. The source made the active and inactive calls. Unless noted, the call rests on the fitted dose curve; in most records, active means well fitted curve in the direction sought with a large enough effect in the repeat runs; inconclusive means weak or mixed curves; inactive means no such curve, though single readings can be large; an effect the other way counts as inactive or inconclusive.

Sequence of Estrogen receptor (Homo sapiens) (P03372 whole entry, looked up): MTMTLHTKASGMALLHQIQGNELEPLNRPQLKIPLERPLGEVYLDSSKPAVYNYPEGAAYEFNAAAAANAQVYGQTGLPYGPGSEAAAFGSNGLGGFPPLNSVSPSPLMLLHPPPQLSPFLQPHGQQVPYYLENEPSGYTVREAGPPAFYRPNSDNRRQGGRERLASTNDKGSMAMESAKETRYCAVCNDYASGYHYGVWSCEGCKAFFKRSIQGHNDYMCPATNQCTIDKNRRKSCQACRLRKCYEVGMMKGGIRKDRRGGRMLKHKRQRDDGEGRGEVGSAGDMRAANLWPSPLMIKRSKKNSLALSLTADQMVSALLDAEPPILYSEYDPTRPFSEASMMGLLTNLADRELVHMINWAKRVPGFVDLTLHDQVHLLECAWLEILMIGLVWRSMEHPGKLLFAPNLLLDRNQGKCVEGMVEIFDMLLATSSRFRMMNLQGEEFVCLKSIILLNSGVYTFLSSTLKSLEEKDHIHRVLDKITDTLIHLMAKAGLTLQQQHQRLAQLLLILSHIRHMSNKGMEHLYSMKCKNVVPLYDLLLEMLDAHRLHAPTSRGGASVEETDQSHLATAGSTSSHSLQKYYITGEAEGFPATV

For the molecule `CC(=O)c1ccc(S(=O)(=O)NC(=O)NC2CCCCC2)cc1`, the Potency result in experiment [1], in experiment [2], in experiment [3], in experiment [4], in experiment [5] and in experiment [6] was “inactive” each time. In addition, the Potency result in experiment [7], in experiment [9] and in [10] was “inactive” throughout. In addition, the call in experiment [8] was inactive.

In the case of `CN(C)Cc1cc(CN(C)C)c(O)c(CN(C)C)c1`, the Potency result in experiment [1], in experiment [2], in [3], in experiment [4], in [5] and in experiment [7] was “inactive” each time. For the same molecule, the Potency result in experiment [9] and in experiment [10] was “inactive” throughout. The molecule was classed as inactive in experiment [8].

For `CC1=NN(c2ccccc2)C(=O)C1`, the Potency entry in experiment [1], in experiment [2], in experiment [3], in experiment [5], in [6] and in experiment [7] was “inactive” in each case. Also, the Potency entry in [9] and in experiment [10] was “inactive” throughout. Further, the result in experiment [8] was inactive.

As to `N[C@@H](Cc1c[nH]c2ccc(O)cc12)C(=O)O`, the Potency entry in experiment [1], in [2], in [3], in experiment [5], in [6] and in experiment [7] was “inactive” throughout. For the same molecule, the Potency entry in experiment [9] and in experiment [10] was “inactive” each time. Also, the molecule was classed as inactive in experiment [8].

As to `Cc1cccc2ccccc12`, the Potency result in experiment [1], in experiment [2], in experiment [3], in experiment [5], in experiment [7] and in experiment [9] was “inactive” each time. The Potency entry in experiment [10] is “inactive”. In [8], the molecule was called inactive.

With `Oc1cccc(O)c1`, the Potency result in [1], in experiment [2], in experiment [3], in experiment [5], in experiment [6] and in experiment [7] was “inactive” each time. Also, the Potency result in [9] and in experiment [10] was “inactive” each time. Moreover, the call in [8] was inactive.

With `OCCCc1ccccc1`, the Potency result in experiment [1], in experiment [2], in experiment [3], in experiment [5], in experiment [6] and in [7] was “inactive” throughout. Moreover, the Potency result in [9] and in experiment [10] was “inactive” in each case. Also, the outcome in [8] was inactive.

`Cc1c(N(C)C)c(=O)n(-c2ccccc2)n1C`: the Potency entry in experiment [1], in [2], in experiment [3], in experiment [5], in experiment [6] and in experiment [7] was “inactive” each time. Besides, the Potency result in experiment [9] and in [10] was “inactive” in each case. The outcome in [8] was inactive.

On to `CC(=O)OC/C=C(C)/C=C/C=C(C)/C=C/C1=C(C)CCCC1(C)C`, for which the Potency result in [1], in experiment [2], in [3], in experiment [5], in experiment [6] and in experiment [7] was “inactive” each time. In addition, the Potency result in [9] and in [10] was “inactive” in each case. In addition, the molecule was classed as inactive in [8].

In the case of `CC(O)COc1ccccc1` (configuration not stated), the Potency entry in experiment [1], in [2], in experiment [3], in experiment [4], in experiment [6] and in experiment [7] was “inactive” throughout. The Potency result in [9] and in [10] was “inactive” in each case. For the same molecule, the molecule was called inactive in [8].

For the molecule `CCCCCCCCCCCCCCCCCC(=O)OCC(O)CO` (configuration not stated), the Potency result in experiment [1], in experiment [2], in experiment [3], in experiment [5], in [6] and in experiment [7] was “inactive” throughout. Besides, the Potency result in [9] and in experiment [10] was “inactive” throughout. The call in [8] was inactive.

On to `COC(=O)c1ccc(O)cc1`, for which the Potency entry in [1], in experiment [2], in [3], in [5], in experiment [6] and in experiment [7] was “inactive” throughout. For the same molecule, the Potency entry in [9] and in experiment [10] was “inactive” throughout. The molecule was classed as inactive in experiment [8].

For the molecule `C/C=C/c1ccc(O)c(OC)c1`, the Potency result in experiment [1], in [2], in experiment [3], in experiment [5], in experiment [6] and in [7] was “inactive” in each case. In addition, the Potency result in [9] and in experiment [10] was “inactive” in each case. In addition, the result in experiment [8] was inactive.

Turning to `CC(C)Cc1ccc(C(C)C(=O)O)cc1` (configuration not stated), the Potency result in [1], in [2], in experiment [3], in [5], in [6] and in [7] was “inactive” in each case. Further, the Potency result in experiment [9] and in experiment [10] was “inactive” in each case. In addition, the outcome in experiment [8] was inactive.

For the molecule `CN/C(=C\[N+](=O)[O-])NCCSCc1ccc(CN(C)C)o1`, the Potency result in experiment [1], in experiment [2], in [3], in experiment [5], in experiment [6] and in experiment [7] was “inactive” throughout. The Potency result in experiment [9] and in experiment [10] was “inactive” in each case. In experiment [8], the call was inactive.

`COCCOCCOC`: the Potency entry in [1], in [2], in [3], in experiment [4], in experiment [5] and in experiment [7] was “inactive” each time. Further, the Potency result in experiment [9] and in experiment [10] was “inactive” throughout. The molecule was classed as inactive in [8].

Turning to `COc1cc(C=O)ccc1O`, the Potency entry in experiment [1], in experiment [2], in experiment [3], in [4], in experiment [5] and in experiment [6] was “inactive” throughout. For the same molecule, the Potency result in experiment [7], in [9] and in [10] was “inactive” in each case. For the same molecule, the molecule was classed as inactive in experiment [8].

Take `COc1ccc(C(=O)c2ccccc2)c(O)c1`: the Potency result in experiment [1], in [2], in experiment [3], in [5], in experiment [6] and in experiment [7] was “inactive” in each case. In addition, the Potency entry in experiment [9] and in [10] was “inactive” throughout. Also, the Potency in experiment [4] was 15.1 µM (active) and 27.3 µM (active) and 21.1 µM (active). In addition, the outcome in [8] was inactive.

Consider `CC(=O)Oc1ccccc1C(=O)O`, for which the Potency entry in experiment [1], in [2], in experiment [3], in [4], in [5] and in experiment [6] was “inactive” each time. Also, the Potency result in experiment [7], in experiment [9] and in experiment [10] was “inactive” each time. For the same molecule, the molecule was called inactive in experiment [8].

For the molecule `COc1cc(O)c(C(=O)c2ccccc2)cc1S(=O)(=O)O`, the Potency result in experiment [1], in experiment [2], in [3], in experiment [4], in [5] and in [6] was “inactive” throughout. Further, the Potency result in experiment [7], in experiment [9] and in experiment [10] was “inactive” throughout. Also, in experiment [8], the molecule was called inactive.

Take `CCCCCCCCCCCCCC(=O)OC(C)C`: the Potency entry in experiment [1], in [2], in experiment [3], in [4], in experiment [5] and in [6] was “inactive” each time. For the same molecule, the Potency entry in [7], in experiment [9] and in [10] was “inactive” each time. Further, the outcome in [8] was inactive.

With `CCCCCCCCOc1ccc(C(=O)c2ccccc2)c(O)c1`, the Potency result in experiment [1], in [2], in experiment [3], in experiment [5], in experiment [6] and in experiment [7] was “inactive” in each case. Also, the Potency entry in [9] and in experiment [10] was “inactive” in each case. For the same molecule, the molecule was called inactive in [8].

Regarding `Cc1ccc(O)c(-n2nc3ccccc3n2)c1`, the Potency entry in [1], in [2], in experiment [3], in experiment [5], in [6] and in experiment [10] was “inactive” each time. Moreover, the Potency in experiment [7] was 1.08 µM (active) and 2.17 µM (active) and 1.5 µM (active); in experiment [9] it was 60.6 µM (active) and inactive. Besides, in experiment [8], the result was inactive.

Regarding `CCn1cc(C(=O)O)c(=O)c2ccc(C)nc21`, the Potency result in experiment [1], in experiment [2], in experiment [3], in experiment [5], in experiment [6] and in experiment [7] was “inactive” throughout. For the same molecule, the Potency result in experiment [9] and in experiment [10] was “inactive” throughout. In addition, the call in experiment [8] was inactive.

As for `O=c1c(-c2ccc(O)cc2)coc2cc(O)cc(O)c12`, the Potency entry in experiment [1], in experiment [2], in [3], in [4], in experiment [6] and in experiment [9] was “inactive” each time. In experiment [10], the Potency entry is “inactive”. The Potency in experiment [7] is 8.49 µM (active) and 6.86 µM (active) and 9.44 µM (active). For the same molecule, in experiment [8], the result was inactive.

As to `O=C(O)CN(CC(=O)O)CC(=O)O`, the Potency result in experiment [1], in experiment [2], in [3], in experiment [5], in experiment [7] and in experiment [9] was “inactive” each time. Also, the Potency result in [10] was “inactive”. The outcome in experiment [8] was inactive.

For the molecule `NC(=O)N1c2ccccc2C=Cc2ccccc21`, the Potency entry in [1], in [2], in experiment [3], in experiment [5], in [6] and in [7] was “inactive” throughout. Besides, the Potency result in [9] and in experiment [10] was “inactive” throughout. Further, the outcome in [8] was inactive.

Source of the values: PubChem BioAssay (Tox21).
